According to PubChem BioAssay:
Active and inactive are the calls of the source.

Experiments:
[1] = test system: Human papillomavirus type 1a protein E7 (residues 44-93); assay: small molecules binding HPV E7 44-93 – biochemical, small-molecule microarray, residues 44-93, 635 nm fluorescence, primary screen (AID 1108); conditions: fluorescence 635 nm, higher = more signal;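 also: E7 fragment applied at 1 µg/mL in TBST for 1 h at 4 C; score combines spot fluorescence with its signal to noise ratio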
[2] = hepatitis C replication reporter changes, two-sided – Huh7 cells, luciferase reporter, HCV replication inhibitor project, primary screen (AID 1109); conditions: Huh7 HCV replicon luciferase reporter, 48 h; higher = more signal;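 also: huh7 hepatoma cells harbouring a luciferase neomycin HCV replicon reporter; luciferase luminescence as measure of HCV replicon replication; test concentration not given here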
[3] = target: Left-right determination factor 2 (Homo sapiens) (UniProt O00292); assay: small molecules binding LEFTY2 protein – biochemical, small-molecule microarray, 635 nm fluorescence scan, primary screen (AID 1110); conditions: higher = more signal
[4] = target: Calmodulin-1 (Homo sapiens) (UniProt P0DP23); assay: small molecules binding calmodulin-1 with EGTA – biochemical, small-molecule microarray, Cy5-labelled CALM1, profiling panel (AID 1111); conditions: Cy5-CALM1 binding fluorescence, higher = more signal;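 also: labelled calmodulin applied in Tris saline Tween buffer holding calcium plus EGTA and DTT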
[5] = target: Calmodulin-1 (Homo sapiens) (UniProt P0DP23); assay: small molecules binding Ca-loaded calmodulin-1 – biochemical, small-molecule microarray, Cy5-labelled CALM1, plus calcium, artefact control for SMM control-protein annotation, profiling panel (AID 1112); conditions: Cy5-CALM1 binding fluorescence, higher = more signal;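 also: score merges spot fluorescence with signal to noise from triplicate slides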
[6] = probe aWnt5a binding to arrayed compounds – biochemical, biotinylated probe, 635/667 nm fluorescence, primary screen (AID 1113); conditions: small-molecule microarray, higher = more signal;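 also: score merges 667 nm fluorescence intensity with signal-to-noise per printed feature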
[7] = probe aShh binding to arrayed compounds – biochemical, biotinylated probe, 635/667 nm fluorescence, primary screen (AID 1114); conditions: small-molecule microarray, higher = more signal;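 also: probe is biotin-labelled aShh protein from a stem cell growth factor screen; measures binding of labelled protein to compounds printed on the slide; score merges feature fluorescence at 667 nm with signal-to-noise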
[8] = probe aNog binding to arrayed compounds – biochemical, biotinylated probe, 635/667 nm fluorescence, primary screen (AID 1115); conditions: small-molecule microarray, higher = more signal;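 also: probe is biotinylated aNog protein used at 0.15 µg/mL for 1 h at 4 C; z-score combines 667 nm fluorescence of each spot with its signal to noise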
[9] = target: Torsin-1A-interacting protein 1 (Homo sapiens) (UniProt Q5JTV8); assay: compound microarray binding of lysate hLAP1 – cell lysate, small-molecule microarray, COS7 lysate, 635/667 nm fluorescence, primary screen (AID 1116); conditions: 635 nm fluorescence, higher = more signal
[10] = target: Alpha-bungarotoxin (Bungarus multicinctus) (UniProt P60615); assay: compounds binding labelled alpha-BTX control protein – biochemical, small-molecule microarray, Alexa647 label, 635/667 nm fluorescence, artefact control for SMM control protein annotation, profiling panel (AID 1117); conditions: alpha-BTX-A647 binding fluorescence, higher = more signal
Albumin (Bos taurus) = Albumin (Bos taurus) (UniProt P02769); assay: compounds binding labelled BSA control protein – biochemical, small-molecule microarray, Alexa647 label, 635/667 nm fluorescence, artefact control for SMM control protein annotation, profiling panel (AID 1118); conditions: BSA-A647 binding, fluorescence 635 nm, higher = more signal;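 also: score merges 667 nm emission intensity and signal-to-noise per printed compound spot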
[11] = probe aXIP binding to arrayed compounds – biochemical, NeuroSMM set, 635/667 nm fluorescence, primary screen (AID 1119); conditions: small-molecule microarray, higher = more signal, called active from +8 up or from −8 down;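 also: probe is the protein aXip251-270 applied at 1 µg/mL to compound-printed slides; binding of probe to printed compounds measured as 667 nm fluorescence plus signal to noise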
[12] = probe aNOTCH3 binding on compound microarray – biochemical, small-molecule microarray, 635/667 nm fluorescence, primary screen (AID 1120); conditions: higher = more signal;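 also: probe is a biotin-tagged antibody raised against NOTCH3 rather than NOTCH3 protein; score merges spot fluorescence near 667 nm with spot signal to noise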
[13] = probe aNOTCH2 binding on compound microarray – biochemical, small-molecule microarray, 635/667 nm fluorescence, primary screen (AID 1121); conditions: higher = more signal;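 also: score merges feature fluorescence read at 667 nm with its signal to noise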
[14] = target: Carbonic anhydrase 2 (Homo sapiens) (UniProt P00918); assay: compounds binding carbonic anhydrase 2 – biochemical, small-molecule microarray, Alexa647-labelled CAII, profiling panel (AID 1122); conditions: CAII-A647 binding fluorescence, higher = more signal
[15] = COS7 lysate on small-molecule microarray, probe aHis, 635 nm (AID 1123); conditions: COS7 cell lysate, fluorescence, higher = more signal;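 also: z-score combines 667nm fluorescence intensity with signal-to-noise per printed compound spot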
[16] = probe aLAP1 signal on lysate-treated microarray – cell lysate, small-molecule microarray, COS7 lysate, primary screen (AID 1124); conditions: probe aLAP1, fluorescence, higher = more signal;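 also: lysate comes from COS7 cells expressing LAP1 and is applied at 0.3 µg/mL; score merges spot fluorescence near 667 nm with signal-to-noise over triplicate slides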
Sam68 (KHDRBS1) = assay: compounds binding KHDRBS1 protein – biochemical, small-molecule microarray, 635 nm fluorescence, primary screen (AID 1125); conditions: higher = more signal;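 also: score merges 667 nm channel intensity with signal to noise over triplicate slides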
[17] = test system: Chordin-like protein 2 (CHRDL2); assay: compounds binding chordin-like 2 – biochemical, small-molecule microarray, 635 nm fluorescence, primary screen (AID 1126); conditions: fluorescence 635 nm, higher = more signal;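 also: printed compound slides probed with Chrdl2 protein at 4 µg/mL for 1 h at 4 C; score merges 667 nm emission intensity with signal to noise over three replicate slides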
[18] = target: Concanavalin-A (Canavalia ensiformis) (UniProt P02866); assay: compounds binding concanavalin A lectin – biochemical, small-molecule microarray, Alexa647 label, 635 nm, artefact control for SMM control protein annotation, primary screen (AID 1127); conditions: ConA-A647 binding fluorescence, higher = more signal;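 also: z combines 667 nm emission intensity with signal-to-noise across three replicate slides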
Concanavalin-A (Canavalia ensiformis), sequence (P02866 whole entry, looked up): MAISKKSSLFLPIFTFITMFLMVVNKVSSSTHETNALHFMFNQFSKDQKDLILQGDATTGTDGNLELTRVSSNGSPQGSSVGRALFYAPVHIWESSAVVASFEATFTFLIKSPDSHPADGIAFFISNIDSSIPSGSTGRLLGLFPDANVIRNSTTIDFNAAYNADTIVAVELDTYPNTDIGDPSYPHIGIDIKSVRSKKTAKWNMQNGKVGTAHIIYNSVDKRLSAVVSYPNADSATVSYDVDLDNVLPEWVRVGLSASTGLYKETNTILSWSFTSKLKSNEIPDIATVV

Torsin-1A-interacting protein 1 (Homo sapiens), sequence (Q5JTV8 whole entry, looked up): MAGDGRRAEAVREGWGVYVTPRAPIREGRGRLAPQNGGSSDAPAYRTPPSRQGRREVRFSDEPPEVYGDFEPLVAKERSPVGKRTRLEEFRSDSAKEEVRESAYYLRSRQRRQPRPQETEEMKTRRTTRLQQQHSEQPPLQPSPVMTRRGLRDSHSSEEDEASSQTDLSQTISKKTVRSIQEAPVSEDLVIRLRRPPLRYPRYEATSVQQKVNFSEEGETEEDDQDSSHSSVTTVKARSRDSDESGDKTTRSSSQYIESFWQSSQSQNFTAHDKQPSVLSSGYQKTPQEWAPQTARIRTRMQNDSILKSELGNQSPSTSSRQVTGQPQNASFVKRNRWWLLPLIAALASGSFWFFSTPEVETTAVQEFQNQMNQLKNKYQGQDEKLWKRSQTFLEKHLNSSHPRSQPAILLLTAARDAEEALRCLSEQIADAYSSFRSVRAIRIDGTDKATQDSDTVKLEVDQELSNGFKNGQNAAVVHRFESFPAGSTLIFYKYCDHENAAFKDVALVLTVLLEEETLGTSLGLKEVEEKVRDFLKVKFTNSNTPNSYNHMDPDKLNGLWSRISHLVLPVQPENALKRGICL
Alpha-bungarotoxin (Bungarus multicinctus), sequence (P60615 whole entry, looked up): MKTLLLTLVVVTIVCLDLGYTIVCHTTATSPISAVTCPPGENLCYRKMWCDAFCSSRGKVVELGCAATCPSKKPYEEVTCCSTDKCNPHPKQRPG
Left-right determination factor 2 (Homo sapiens), sequence (O00292 whole entry, looked up): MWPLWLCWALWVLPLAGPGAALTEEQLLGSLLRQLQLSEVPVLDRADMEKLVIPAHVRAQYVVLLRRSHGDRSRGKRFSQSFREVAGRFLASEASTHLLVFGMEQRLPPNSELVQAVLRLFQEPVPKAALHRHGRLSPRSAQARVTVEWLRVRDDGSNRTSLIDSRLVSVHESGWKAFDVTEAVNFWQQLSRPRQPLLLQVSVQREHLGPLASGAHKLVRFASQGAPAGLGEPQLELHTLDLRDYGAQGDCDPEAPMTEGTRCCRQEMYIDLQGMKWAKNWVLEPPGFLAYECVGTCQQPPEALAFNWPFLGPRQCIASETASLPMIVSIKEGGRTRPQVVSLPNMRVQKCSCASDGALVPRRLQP
Albumin (Bos taurus), sequence (P02769 whole entry, looked up): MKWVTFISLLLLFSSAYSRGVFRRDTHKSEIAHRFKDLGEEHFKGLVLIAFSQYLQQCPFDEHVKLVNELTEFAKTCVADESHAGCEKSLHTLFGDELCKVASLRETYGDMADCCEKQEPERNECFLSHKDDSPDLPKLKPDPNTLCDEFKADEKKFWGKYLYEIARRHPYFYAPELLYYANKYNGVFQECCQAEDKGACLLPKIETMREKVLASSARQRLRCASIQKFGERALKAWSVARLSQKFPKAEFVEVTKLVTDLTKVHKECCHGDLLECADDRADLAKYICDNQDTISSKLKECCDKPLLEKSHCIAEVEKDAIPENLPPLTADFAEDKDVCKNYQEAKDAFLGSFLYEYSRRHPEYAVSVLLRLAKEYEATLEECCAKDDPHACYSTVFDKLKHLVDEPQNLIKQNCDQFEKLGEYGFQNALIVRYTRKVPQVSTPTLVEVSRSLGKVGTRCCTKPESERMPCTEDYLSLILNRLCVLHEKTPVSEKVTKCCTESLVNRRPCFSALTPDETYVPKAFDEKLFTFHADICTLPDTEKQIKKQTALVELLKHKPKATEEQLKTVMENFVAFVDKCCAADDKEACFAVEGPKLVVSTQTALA

Compound	composite z-score [1]	z-score [2]	composite z-score [3]	composite z-score [4]	composite z-score [5]	composite z-score [6]	composite z-score [7]	composite z-score [8]	composite z-score [9]	composite z-score [10]	composite z-score (Albumin (Bos taurus))	composite Z-score [11]	composite z-score [12]	composite z-score [13]	composite z-score [14]	composite z-score [15]	composite z-score [16]	composite z-score (Sam68 (KHDRBS1))	composite z-score [17]	composite z-score [18]
C=C(CCCC)C(=O)CC[C@H](OC(=O)c1ccccc1-c1ccccc1C(=O)O)c1cccc(OCCO)c1	-0.109	-1.92	0.0292	-0.268	-0.832	-0.13	-0.0866	-0.318	0.206	-0.0274	0.314	-0.634 (inactive)	-0.161	-0.126	0.749	0.729	1.07	0.225	-0.189	-1.14
COC(=O)C[C@H]1O[C@]2(C(=O)N(C)c3ccccc32)[C@@H](C)[C@@H]1[Si](C)(C)c1ccccc1	0.623	-2.1	0.469	-0.0495	-0.401	-0.124	0.318	-0.0446	0.0282	0.586	-0.0967	-0.142 (inactive)	0.16	-0.171	0.288	0.198	0.216	0.898	0.816	0.593
COc1cc(CO)cc(I)c1O[C@H]1C=C(C(=O)NCCO)C[C@@H](N(CCN2CCOCC2)C(=O)C2CCCO2)[C@@H]1O (stereo not given in full)	0.35	0.109	0.445	-0.292	-0.671	-0.0606	-0.0769	-0.248	0.11	-0.197	-0.184	0.204 (inactive)	0.0261	-0.0684	-0.107	-0.61	-0.0581	-0.0878	0.365	-0.0855
C=CCOC(=O)[C@H]1[C@@H]2C(=O)O[C@@H](c3ccccc3)[C@@H](c3ccccc3)N2[C@@H](c2ccc(OCCOC(=O)[C@@H]3C[C@@H]4C(=O)N[C@@H](Cc5ccccc5)C(=O)N4[C@@H]3c3ccc(O)cc3)cc2)[C@]12C(=O)Nc1ccc(I)cc12	1.27	-1.64	0.898	0.367	0.242	-0.152	-0.154	-0.432	-0.164	0.875	-0.257	0.661 (inactive)	0.698	-0.092	0.218	1.33	-0.052	1.16	0.915	0.92
C=C(COC)/C(=C/C[C@@H](OC(=O)c1ccncc1)c1ccccc1OCCO)c1cnc2ccccc2c1	1.24	-2.8	1.14	0.528	-0.469	0.067	0.111	0.361	1.47	2.96	0.57	0.341 (inactive)	0.265	-0.0762	0.962	0.562	0.475	1.3	1.38	1.22
O=C1C2C=CC(C(O)c3ccccn3)N(Nc3ccc([N+](=O)[O-])cc3)C2C(=O)N1c1ccccc1 (stereo not given)	0.0529	-0.35	0.335	2.02	0.897	-0.0799	0.184	0.479	0.958	1.11	0.89	0.0129 (inactive)	0.0162	0.0215	0.592	0.438	1.85	0.102	-0.421	1.13
COC(=O)[C@@]1(Cc2ccc(F)cc2)[C@H]2c3cc(C(=O)N4CCCC4)n(Cc4ccc(C(F)(F)F)nc4)c3C[C@H]2CN1C(=O)c1ccccc1	1.18	-2.15	0.0089	2.16	0.557	0.106	-0.382	-1.06	0.873	0.615	1.05	0.136 (inactive)	0.522	-0.0013	0.579	3.01	0.4	1.23	-1.41	0.962
CCOC(=O)C1=CC[C@@H](c2ccccc2)N(S(=O)(=O)c2ccc(C)cc2)[C@@H]1C#N	1.32	-1.72	0.0775	1.2	0.325	0.0438	0.14	0.404	0.349	0.786	0.118	0.4 (inactive)	0.0112	-0.026	0.518	1.87	-0.0567	1.23	-0.315	0.855
COC(=O)c1ccc(OC)c(/C=C\CC(OC(=O)c2ccncc2)c2ccccc2)c1 (stereo not given)	-0.734	-1.91	0.684	-1.05	0.157	-0.101	-0.206	-0.183	0.187	2.12	-0.311	0.63 (inactive)	-0.0077	-0.168	0.387	0.0584	-0.304	-0.0077	1.37	0.535
CC(C)c1ccc(NN2C(C(O)c3ccccc3)C=CC3C(=O)N(c4ccccc4)C(=O)C32)cc1 (stereo not given)	1.33	0.618	-0.636	0.793	0.7	0.235	0.171	0.0811	0.588	1.67	0.834	-0.175 (inactive)	0.216	-0.0194	0.574	1.79	-0.191	1.32	-0.747	1.12
COc1cc(Cc2cc3c(c(CCc4ccccc4)n2)[Si](C(C)C)(C(C)C)O[C@H]3c2ccccc2)cc(OC)c1OC	-1.18	-2.37	0.151	-0.448	-0.425	-0.0107	-0.138	-0.0827	0.415	0.537	-0.405	-0.0849 (inactive)	-0.15	-0.181	-0.128	-0.178	-0.177	-0.361	0.06	0.562
